Results taken from PubChem BioAssay (NCATS).
Records with an inconclusive call do not appear. Values without a mark were called inactive. Calls of active or inactive are those of the source. Calls follow the shape of the dose curve; as a rule, active = well fitted inhibition curve with a large enough effect; inconclusive = small, poorly fitted or top-dose-only effect, or effect the other way; inactive = flat fitted curve, though single readings scatter.

biological target: ATP-dependent 6-phosphofructokinase (Trypanosoma brucei brucei) (UniProt O15648); assay: qHTS Assay to Find Inhibitors of T. brucei phosphofructokinase: hit validation (AID 492961);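 as to activity change, negative = inhibition: luminescence reports ADP formed as PFK phosphorylates fructose-6-phosphate with ATP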; details: T. brucei PFK, ADP-Glo luminescence; series mostly up to 51.4 µM; activity change, negative = inhibition: at the top concentration
Summary of the method: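 Reaction: 0.1 M triethanolamine pH 8.0, 5 mM MgCl2, F6P 0.5 mM, ATP 0.1 mM, PFK 1.25 nM, 45 min RT. Read-out: ADP-Glo luminescence. Analysis: concentration-response fits, classed by r2 and efficacy.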
% is scaled to controls: 0 for no effect and ±100 for the full control effect; potency is read from the fitted curve at half-maximal effect.

Sequence of ATP-dependent 6-phosphofructokinase (Trypanosoma brucei brucei) (O15648 whole entry, looked up): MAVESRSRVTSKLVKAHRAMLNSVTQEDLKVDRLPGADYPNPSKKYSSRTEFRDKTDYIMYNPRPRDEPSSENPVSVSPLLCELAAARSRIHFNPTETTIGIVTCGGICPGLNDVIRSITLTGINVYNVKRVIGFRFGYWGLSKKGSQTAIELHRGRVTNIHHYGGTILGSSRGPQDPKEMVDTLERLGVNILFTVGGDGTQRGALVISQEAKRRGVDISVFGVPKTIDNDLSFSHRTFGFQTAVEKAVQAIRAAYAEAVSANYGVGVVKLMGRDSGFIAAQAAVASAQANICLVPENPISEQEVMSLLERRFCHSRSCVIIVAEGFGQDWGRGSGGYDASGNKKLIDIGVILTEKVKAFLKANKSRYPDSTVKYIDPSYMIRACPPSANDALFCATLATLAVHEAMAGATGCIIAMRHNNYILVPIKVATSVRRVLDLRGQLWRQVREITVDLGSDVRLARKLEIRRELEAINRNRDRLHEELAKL

Compound | activity change, negative = inhibition | Potency
CN1CCCC(n2nc(Cc3ccc(Cl)cc3)c3ccccc3c2=O)CC1 (configuration not stated) | 15.1% | –
CCOC(=O)[C@H](CCc1ccccc1)N[C@H]1CS[C@H](c2cccs2)CN(CC(=O)O)C1=O | 0.108% | –
COc1cc([C@@H]2c3cc4c(cc3[C@H](O)[C@H]3COC(=O)[C@H]23)OCO4)cc(OC)c1OC | 4.04% | –
O=C(O)c1cn(C2CC2)c2cc(N3CCNCC3)c(F)cc2c1=O | -2.58% [at 24.3 µM] | –
COc1ccc(-c2ccc3cc(C(=O)O)ccc3c2)cc1C12CC3CC(CC(C3)C1)C2 | – | 15.8 µM (active)
COc1cc(NCc2ccc3nc(N)nc(N)c3c2C)cc(OC)c1OC | 6.46% | –
C[C@]12C=CC(=O)C=C1CC[C@@H]1[C@@H]2C(=O)C[C@@]2(C)[C@H]1CC[C@]2(O)C(=O)CO | -3.94% | –
CNCC[C@H](Oc1cccc2ccccc12)c1cccs1 | -2.57% | –
C#CCN[C@@H]1CCc2ccccc21 | -11.7% | –
CC[C@H](NC(C)C)[C@H](O)c1ccc(O)c2[nH]c(=O)ccc12 | 3.84% | –
Cc1ccnc2c1NC(=O)c1cccnc1N2C1CC1 | -6.12% | –
CC[C@H](C)C(=O)O[C@H]1C[C@@H](C)C=C2C=C[C@H](C)[C@H](CC[C@@H]3C[C@@H](O)CC(=O)O3)[C@H]21 | 15.1% | –
COc1ncnc(NS(=O)(=O)c2ccc(N)cc2)c1OC | 0.471% | –
CN1CCN(c2c(F)cc3c(=O)c(C(=O)O)cn(CCF)c3c2F)CC1 | 6.19% | –
N[C@@H](C(=O)N[C@@H]1C(=O)N2C(C(=O)O)=C(Cl)CS[C@H]12)c1ccccc1 | 19.3% | –
CCc1c2c(nc3ccc(OC(=O)N4CCC(N5CCCCC5)CC4)cc13)-c1cc3c(c(=O)n1C2)COC(=O)[C@]3(O)CC | -3.52% | –
COc1cc(NS(=O)(=O)c2ccc(N)cc2)nc(OC)n1 | -1.29% [at 24.3 µM] | –
CC(N)C12CC3CC(CC(C3)C1)C2 (configuration not stated) | -9.46% | –
NC(=O)c1cccnc1 | -3.92% | –
CNNCc1ccc(C(=O)NC(C)C)cc1 | 0% | –
Oc1c(Cl)cc(Cl)c2cccnc12 | 17.3% | –
C1CCC(C(CC2CCCCN2)C2CCCCC2)CC1 (configuration not stated) | 11.5% | –
O=NN(CCCl)C(=O)NC1CCCCC1 | -4.37% | –
CNS(=O)(=O)Cc1ccc2[nH]cc(CCN(C)C)c2c1 | 11.6% | –
CCCN[C@H]1CCc2nc(N)sc2C1 | 0% | –
O=C(O)c1cc(=O)[nH]c(=O)[nH]1 | -1.25% | –
CC1=NN(c2ccccc2)C(=O)C1 | 2.67% | –
